This note sets out measurements from ChEMBL document CHEMBL1961873, “Compounds: GSK PKIS; Assays: Nanosyn kinase panel” (2012).

The target of assay [1] is Protein kinase C gamma type (Homo sapiens) (UniProt P05129). The following applies: at 1 µM.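 Also: each value is an averaged percent inhibition of the enzyme.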
The target of assay [2] is T1, Protein kinase C iota type (Homo sapiens) (UniProt P41743).
T1 sequence (whole entry): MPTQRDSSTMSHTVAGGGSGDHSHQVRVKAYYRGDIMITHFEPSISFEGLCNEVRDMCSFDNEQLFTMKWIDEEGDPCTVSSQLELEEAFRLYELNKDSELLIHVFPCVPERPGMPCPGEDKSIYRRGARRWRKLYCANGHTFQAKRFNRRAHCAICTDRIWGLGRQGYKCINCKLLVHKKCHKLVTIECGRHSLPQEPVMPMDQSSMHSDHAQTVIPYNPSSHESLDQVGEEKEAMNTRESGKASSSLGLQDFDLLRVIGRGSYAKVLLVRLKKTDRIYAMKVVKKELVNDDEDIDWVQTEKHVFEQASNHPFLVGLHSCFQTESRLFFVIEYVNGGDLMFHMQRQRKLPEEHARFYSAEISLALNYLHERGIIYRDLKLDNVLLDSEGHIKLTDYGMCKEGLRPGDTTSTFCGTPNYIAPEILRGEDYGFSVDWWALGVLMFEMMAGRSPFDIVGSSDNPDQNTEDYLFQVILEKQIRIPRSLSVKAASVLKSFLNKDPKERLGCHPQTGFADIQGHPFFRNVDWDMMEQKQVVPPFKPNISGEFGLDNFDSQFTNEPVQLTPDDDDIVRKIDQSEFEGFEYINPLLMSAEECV
The following applies: at 0.1 µM.

In assay [3] the target is T1, Protein kinase C iota type (Homo sapiens). The settings on record: at 1 µM.
Assay [4] deals with Protein kinase C theta type (Homo sapiens) (UniProt Q04759). The following applies: at 0.1 µM.
Sequence of Protein kinase C theta type (Homo sapiens) (Q04759 whole entry, looked up): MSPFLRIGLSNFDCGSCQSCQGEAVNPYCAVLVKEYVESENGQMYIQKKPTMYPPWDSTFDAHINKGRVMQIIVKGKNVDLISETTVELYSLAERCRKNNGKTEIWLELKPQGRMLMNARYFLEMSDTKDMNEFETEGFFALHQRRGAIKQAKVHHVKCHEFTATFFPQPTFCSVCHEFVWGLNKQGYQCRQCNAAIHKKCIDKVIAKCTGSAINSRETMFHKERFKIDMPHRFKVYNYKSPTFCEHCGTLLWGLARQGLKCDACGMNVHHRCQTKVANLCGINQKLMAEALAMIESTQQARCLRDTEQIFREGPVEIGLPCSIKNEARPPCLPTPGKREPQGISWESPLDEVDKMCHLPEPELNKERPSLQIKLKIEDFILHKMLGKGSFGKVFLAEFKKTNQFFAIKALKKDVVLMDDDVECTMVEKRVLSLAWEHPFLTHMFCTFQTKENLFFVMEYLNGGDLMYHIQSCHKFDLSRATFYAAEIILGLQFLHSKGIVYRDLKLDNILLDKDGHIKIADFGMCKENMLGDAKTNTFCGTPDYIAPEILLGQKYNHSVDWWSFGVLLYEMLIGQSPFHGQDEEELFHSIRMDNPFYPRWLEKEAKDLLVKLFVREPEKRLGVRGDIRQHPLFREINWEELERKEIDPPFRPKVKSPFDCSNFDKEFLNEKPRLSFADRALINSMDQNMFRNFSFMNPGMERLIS
For assay [5] the target is unchanged. The settings on record: at 1 µM.
Assay [6] has as its target Protein kinase C beta type (Homo sapiens) (UniProt P05771). The settings on record: at 0.1 µM.
For assay [7] the target is unchanged. The following applies: at 1 µM.
Assay [8] concerns the target T2, Serine/threonine-protein kinase D1 (Homo sapiens) (UniProt Q15139).
T2 sequence (whole entry): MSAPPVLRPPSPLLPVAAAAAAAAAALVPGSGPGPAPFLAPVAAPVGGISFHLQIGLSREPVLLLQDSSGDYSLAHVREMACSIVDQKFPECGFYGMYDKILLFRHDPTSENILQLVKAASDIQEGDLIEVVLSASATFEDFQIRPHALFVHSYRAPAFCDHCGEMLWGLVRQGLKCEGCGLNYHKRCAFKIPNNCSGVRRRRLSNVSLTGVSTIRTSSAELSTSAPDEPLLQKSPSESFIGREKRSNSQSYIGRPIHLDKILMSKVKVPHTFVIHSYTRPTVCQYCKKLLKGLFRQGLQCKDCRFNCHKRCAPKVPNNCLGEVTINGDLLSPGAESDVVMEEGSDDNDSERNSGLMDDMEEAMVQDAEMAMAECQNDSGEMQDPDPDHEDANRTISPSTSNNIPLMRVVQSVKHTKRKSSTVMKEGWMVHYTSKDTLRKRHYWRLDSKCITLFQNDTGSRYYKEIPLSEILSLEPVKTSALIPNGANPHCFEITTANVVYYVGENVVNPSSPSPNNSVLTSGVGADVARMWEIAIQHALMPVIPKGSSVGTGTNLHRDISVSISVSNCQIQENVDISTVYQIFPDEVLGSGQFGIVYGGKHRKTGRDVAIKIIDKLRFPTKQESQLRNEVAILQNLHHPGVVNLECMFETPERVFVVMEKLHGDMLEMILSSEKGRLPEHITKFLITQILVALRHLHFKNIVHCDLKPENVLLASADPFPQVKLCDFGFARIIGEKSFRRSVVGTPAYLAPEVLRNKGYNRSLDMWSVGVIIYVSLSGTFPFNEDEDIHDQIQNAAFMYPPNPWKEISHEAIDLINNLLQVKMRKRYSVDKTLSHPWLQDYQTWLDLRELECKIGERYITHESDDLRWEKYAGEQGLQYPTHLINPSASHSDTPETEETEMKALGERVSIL
The settings on record: at 0.1 µM.

Assay [9] concerns the target T2, Serine/threonine-protein kinase D1 (Homo sapiens). The following applies: at 1 µM.
Assay [10] deals with T3, Serine/threonine-protein kinase D2 (Homo sapiens) (UniProt Q9BZL6).
T3 sequence (whole entry): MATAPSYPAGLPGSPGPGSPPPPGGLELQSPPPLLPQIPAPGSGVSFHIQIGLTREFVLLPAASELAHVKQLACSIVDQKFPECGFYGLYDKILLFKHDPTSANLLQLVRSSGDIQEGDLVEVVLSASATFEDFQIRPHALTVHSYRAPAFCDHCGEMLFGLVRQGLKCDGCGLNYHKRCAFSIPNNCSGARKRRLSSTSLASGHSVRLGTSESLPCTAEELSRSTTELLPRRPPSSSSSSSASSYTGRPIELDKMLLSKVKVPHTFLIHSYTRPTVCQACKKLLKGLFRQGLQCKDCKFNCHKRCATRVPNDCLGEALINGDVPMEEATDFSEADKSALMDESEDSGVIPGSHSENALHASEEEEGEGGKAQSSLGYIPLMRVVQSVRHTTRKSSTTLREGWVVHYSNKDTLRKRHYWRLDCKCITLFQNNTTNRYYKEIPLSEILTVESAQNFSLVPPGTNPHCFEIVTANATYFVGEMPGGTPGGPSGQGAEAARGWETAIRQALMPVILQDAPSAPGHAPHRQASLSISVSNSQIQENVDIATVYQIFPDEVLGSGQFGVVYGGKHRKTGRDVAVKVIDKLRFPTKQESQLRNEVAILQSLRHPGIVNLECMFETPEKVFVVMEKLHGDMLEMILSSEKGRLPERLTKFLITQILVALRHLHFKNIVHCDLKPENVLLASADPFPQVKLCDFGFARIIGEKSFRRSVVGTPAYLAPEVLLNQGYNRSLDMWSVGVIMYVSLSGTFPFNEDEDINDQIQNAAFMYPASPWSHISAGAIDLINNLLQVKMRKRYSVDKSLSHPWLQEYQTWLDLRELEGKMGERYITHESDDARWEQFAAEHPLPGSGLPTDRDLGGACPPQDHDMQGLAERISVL
The settings on record: at 0.1 µM.

Assay [11] concerns the target T3, Serine/threonine-protein kinase D2 (Homo sapiens). The following applies: at 1 µM.
Assay [12] concerns the target T4, Serine/threonine-protein kinase D3 (Homo sapiens) (UniProt O94806).
T4 sequence (whole entry): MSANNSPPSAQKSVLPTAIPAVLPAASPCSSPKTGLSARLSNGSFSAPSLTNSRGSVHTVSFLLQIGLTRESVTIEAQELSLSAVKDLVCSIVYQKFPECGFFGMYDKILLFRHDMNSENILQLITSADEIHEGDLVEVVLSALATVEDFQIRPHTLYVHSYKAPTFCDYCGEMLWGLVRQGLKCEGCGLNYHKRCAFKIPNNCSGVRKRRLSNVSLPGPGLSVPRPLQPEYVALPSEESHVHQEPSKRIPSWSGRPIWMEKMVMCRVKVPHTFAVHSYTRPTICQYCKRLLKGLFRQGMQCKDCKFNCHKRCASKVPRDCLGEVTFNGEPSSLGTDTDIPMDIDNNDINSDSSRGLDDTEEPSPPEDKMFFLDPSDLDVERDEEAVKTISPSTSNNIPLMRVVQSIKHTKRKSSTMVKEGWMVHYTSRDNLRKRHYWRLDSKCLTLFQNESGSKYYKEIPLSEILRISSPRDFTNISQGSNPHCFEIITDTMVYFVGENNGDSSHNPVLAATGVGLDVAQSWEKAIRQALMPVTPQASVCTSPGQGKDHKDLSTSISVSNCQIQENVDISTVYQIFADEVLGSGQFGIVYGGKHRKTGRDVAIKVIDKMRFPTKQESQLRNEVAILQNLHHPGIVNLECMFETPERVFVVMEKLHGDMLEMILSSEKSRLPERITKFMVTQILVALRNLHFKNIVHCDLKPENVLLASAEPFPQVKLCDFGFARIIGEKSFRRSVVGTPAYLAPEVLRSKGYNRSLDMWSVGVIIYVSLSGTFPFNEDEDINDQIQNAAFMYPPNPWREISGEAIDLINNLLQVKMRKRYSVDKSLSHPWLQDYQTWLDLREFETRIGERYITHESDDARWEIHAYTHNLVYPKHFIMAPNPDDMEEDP
The settings on record: at 0.1 µM.

In assay [13] the target is T4, Serine/threonine-protein kinase D3 (Homo sapiens). The settings on record: at 1 µM.
In assay [14] the target is T5, cGMP-dependent protein kinase 1 (Homo sapiens) (UniProt Q13976).
T5 sequence (whole entry): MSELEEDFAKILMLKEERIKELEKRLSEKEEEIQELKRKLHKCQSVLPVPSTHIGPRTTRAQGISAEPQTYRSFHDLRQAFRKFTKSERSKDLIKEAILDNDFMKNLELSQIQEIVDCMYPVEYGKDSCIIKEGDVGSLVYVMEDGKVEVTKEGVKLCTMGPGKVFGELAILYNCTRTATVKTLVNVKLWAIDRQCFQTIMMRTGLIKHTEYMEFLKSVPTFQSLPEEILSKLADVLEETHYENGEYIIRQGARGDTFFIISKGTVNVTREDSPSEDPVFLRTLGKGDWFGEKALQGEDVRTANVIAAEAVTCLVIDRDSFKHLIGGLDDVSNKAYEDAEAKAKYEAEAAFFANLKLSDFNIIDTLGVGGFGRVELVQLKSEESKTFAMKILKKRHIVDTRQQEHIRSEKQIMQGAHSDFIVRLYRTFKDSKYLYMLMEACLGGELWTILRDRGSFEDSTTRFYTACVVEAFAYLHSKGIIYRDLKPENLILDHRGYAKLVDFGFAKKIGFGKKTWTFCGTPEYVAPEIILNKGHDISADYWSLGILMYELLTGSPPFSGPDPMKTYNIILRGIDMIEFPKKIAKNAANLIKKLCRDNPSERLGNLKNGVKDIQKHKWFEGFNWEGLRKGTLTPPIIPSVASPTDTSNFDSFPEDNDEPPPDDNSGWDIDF
The following applies: at 0.1 µM.

Assay [15] addresses T5, cGMP-dependent protein kinase 1 (Homo sapiens). The settings on record: at 1 µM.
Assay [16] has as its target T6, cGMP-dependent protein kinase 2 (Homo sapiens) (UniProt Q13237).
T6 sequence (whole entry): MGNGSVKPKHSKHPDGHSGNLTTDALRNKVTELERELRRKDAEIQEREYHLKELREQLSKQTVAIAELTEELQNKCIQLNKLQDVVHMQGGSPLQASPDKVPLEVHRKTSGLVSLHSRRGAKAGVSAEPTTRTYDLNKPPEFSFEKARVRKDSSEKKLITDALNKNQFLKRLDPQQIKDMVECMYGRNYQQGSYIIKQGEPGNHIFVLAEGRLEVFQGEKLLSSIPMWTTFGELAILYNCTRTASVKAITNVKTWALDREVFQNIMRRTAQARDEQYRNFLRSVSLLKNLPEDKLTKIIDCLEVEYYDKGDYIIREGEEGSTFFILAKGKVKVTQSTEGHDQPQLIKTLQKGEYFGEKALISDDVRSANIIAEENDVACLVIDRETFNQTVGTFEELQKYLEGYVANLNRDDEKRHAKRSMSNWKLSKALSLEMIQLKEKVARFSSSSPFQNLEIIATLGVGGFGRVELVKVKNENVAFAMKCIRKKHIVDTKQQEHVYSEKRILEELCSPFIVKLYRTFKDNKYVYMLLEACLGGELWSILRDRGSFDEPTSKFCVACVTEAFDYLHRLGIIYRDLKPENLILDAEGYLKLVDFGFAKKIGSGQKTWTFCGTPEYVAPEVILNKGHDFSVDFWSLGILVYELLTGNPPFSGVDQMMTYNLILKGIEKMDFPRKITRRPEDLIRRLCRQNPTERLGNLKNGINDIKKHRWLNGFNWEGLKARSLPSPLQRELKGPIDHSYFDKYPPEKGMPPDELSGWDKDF
The settings on record: at 0.1 µM.

Assay [17] deals with T6, cGMP-dependent protein kinase 2 (Homo sapiens). The following applies: at 1 µM.
Assay [18] has as its target T7, cAMP-dependent protein kinase catalytic subunit PRKX (Homo sapiens) (UniProt P51817).
T7 sequence (whole entry): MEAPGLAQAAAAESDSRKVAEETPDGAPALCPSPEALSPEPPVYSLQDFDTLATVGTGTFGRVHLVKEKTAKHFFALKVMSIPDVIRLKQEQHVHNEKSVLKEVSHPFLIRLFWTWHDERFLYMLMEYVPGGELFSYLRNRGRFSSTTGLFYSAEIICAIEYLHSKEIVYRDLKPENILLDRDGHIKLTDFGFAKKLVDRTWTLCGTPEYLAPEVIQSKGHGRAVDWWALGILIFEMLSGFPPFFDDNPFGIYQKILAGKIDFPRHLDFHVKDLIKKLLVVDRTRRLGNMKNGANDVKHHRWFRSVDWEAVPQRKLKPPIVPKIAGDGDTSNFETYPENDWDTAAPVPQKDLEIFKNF
The following applies: at 0.1 µM.

Assay [19] addresses T7, cAMP-dependent protein kinase catalytic subunit PRKX (Homo sapiens). The settings on record: at 1 µM.
The target of assay [20] is Rho-associated protein kinase 1 (Homo sapiens) (UniProt Q13464). The settings on record: at 0.1 µM.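 Also: values are mean percent inhibition of ROCK1.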
Sequence of Rho-associated protein kinase 1 (Homo sapiens) (Q13464 2-1354 limits assumed): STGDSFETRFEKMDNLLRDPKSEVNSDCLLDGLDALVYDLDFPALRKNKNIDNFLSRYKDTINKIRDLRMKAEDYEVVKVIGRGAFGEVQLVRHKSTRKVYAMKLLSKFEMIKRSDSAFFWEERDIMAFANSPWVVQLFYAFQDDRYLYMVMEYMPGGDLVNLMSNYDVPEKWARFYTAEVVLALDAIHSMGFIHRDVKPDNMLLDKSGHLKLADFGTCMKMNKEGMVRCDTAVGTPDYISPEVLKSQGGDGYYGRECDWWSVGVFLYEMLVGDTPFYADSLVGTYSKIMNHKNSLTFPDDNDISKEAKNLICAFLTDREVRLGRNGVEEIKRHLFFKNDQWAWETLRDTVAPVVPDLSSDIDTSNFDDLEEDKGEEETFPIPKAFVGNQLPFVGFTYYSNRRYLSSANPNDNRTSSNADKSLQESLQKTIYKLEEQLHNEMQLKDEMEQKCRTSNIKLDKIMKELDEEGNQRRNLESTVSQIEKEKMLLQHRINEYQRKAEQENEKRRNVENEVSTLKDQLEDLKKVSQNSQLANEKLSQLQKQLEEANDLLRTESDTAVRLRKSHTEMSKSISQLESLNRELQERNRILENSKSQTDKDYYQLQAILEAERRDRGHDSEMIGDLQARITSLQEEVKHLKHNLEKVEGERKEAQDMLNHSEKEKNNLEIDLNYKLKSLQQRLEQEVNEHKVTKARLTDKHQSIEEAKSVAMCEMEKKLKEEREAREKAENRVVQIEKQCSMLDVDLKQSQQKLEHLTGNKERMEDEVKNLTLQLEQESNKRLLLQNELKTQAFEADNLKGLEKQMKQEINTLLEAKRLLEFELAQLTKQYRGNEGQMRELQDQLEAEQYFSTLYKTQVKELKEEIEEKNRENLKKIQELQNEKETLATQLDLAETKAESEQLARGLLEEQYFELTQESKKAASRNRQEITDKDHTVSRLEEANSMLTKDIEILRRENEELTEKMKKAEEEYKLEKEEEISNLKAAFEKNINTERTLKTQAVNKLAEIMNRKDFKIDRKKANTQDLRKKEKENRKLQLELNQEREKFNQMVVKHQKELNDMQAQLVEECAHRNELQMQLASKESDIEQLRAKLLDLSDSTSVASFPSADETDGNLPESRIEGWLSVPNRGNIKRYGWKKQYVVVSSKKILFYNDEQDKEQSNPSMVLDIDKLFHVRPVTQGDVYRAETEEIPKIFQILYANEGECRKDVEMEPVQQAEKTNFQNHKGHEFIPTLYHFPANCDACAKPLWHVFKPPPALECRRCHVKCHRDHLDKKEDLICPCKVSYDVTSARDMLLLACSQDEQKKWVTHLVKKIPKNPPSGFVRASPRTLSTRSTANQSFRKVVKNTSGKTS

Each structure is given as a SMILES string.

Sequence of Protein kinase C beta type (Homo sapiens) (P05771 2-671 limits assumed): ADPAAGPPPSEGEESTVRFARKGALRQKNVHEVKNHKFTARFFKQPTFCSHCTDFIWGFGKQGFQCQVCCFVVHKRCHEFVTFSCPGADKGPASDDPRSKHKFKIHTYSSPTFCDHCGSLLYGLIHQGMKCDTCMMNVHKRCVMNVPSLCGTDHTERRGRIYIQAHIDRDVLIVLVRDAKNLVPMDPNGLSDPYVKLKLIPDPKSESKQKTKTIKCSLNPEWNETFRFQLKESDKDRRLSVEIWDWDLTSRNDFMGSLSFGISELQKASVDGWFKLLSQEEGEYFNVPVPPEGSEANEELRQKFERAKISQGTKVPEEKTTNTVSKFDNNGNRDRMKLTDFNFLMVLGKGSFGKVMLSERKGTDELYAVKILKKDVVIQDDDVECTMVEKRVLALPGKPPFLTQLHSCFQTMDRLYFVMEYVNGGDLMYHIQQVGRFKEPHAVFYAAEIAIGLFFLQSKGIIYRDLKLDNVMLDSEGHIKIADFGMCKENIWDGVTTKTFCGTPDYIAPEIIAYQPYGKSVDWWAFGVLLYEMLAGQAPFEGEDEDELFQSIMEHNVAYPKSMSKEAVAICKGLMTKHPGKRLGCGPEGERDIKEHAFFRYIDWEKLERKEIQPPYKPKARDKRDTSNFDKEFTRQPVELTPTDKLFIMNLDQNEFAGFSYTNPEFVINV

On to `c1ccc(-c2nc3n(c2-c2ccc4c(c2)OCO4)CCC3)nc1`, for which the inhibition in assay [1] was determined as 2.8%; in [2], 2.19%; in [3] it was 3.9%; in [4], 1.78%; in assay [5], 3.83%; in assay [6], 1.96%. Also, the inhibition in assay [7] was determined as 4.57%; in assay [8] it was 1.92%; in assay [9], 5.43%; in assay [10], 1.94%; in assay [11], 4.47%; in assay [12] it was 2.58%. For the same molecule, the inhibition is 5.25% in assay [13]; 2.47% in assay [14]; 2.75% in [15]; 1.67% in assay [16]; 2.85% in [17]; 0.87% in [18]. Besides, the figures for the inhibition in assay [19] and in assay [20] were 3.61% and 3.64%, respectively.

A word on the inhibition: it is the change of the read-out against control, counted positive when it falls.
